This is part of a sample that, as a whole, favours compounds with a hit. Of some 79,000 tested, about 15% had one in any assay. Cut-off read from the data, not from the text of the source: active = growth inhibition above about 70%; inactive = the rest.
Experiments:
[1] = NCI Yeast Anticancer Drug Screen. Data for the rad50 strain (AID 155);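 note: 0% = growth of vehicle-only cultures of the same strain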; conditions: S. cerevisiae rad50 strain growth inhibition; at 50.0 µM; stronger effect = higher value
Procedure, shortened: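 DNA repair mutant yeast, compound exposure, growth read-out; inhibition is taken relative to vehicle.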

[2] = NCI Yeast Anticancer Drug Screen. Data for the mec2-1 strain (AID 157); conditions: S. cerevisiae mec2-1 strain, at 50.0 µM, stronger effect = higher value
Procedure, shortened: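 Readout is yeast growth inhibition, normalised to vehicle-treated controls, in the mec2-1 strain exposed to compound.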

[3] = NCI Yeast Anticancer Drug Screen. Data for the sgs1 mgt1 strain (AID 161);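 note: 0% = growth of cultures given vehicle only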; conditions: S. cerevisiae sgs1 mgt1 strain, at 50.0 µM, stronger effect = higher value
Procedure, shortened: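 Yeast cells carrying a defined DNA-repair defect were exposed to test compounds. Growth inhibition was measured relative to vehicle-treated controls.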

[4] = NCI Yeast Anticancer Drug Screen. Data for the cln2 rad14 strain (AID 165);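 note: 0% = growth equal to vehicle treated cultures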; conditions: S. cerevisiae cln2 rad14 strain, at 50.0 µM, stronger effect = higher value
Procedure, shortened: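 Relative to vehicle controls, growth inhibition of compound-treated cln2 rad14 yeast was recorded.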

[5] = NCI Yeast Anticancer Drug Screen. Data for the bub3 strain (AID 167); conditions: S. cerevisiae bub3 mutant strain, at 50.0 µM, stronger effect = higher value
Procedure, shortened: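 In this screen, a yeast mutant lacking normal mitotic checkpoint function is challenged with compound. Relative growth versus vehicle gives the inhibition value.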

[6] = NCI Yeast Anticancer Drug Screen. Data for the mlh1 rad18 strain (AID 175); conditions: S. cerevisiae mlh1 rad18 strain growth inhibition; at 50.0 µM; stronger effect = higher value
Procedure, shortened: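 Test agents were incubated with a yeast strain of defined genotype (DNA damage repair defect). Inhibition of growth was derived by comparison with vehicle-exposed cultures.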

Measured: growth inhibition

COC(=O)CCCCC#CCCCCC(=O)OC
inactive: [1] 3.25% | [2] 38.6% | [3] -4.65% | [4] -2.6% | [5] 12.2% | [6] 12.9%

CCCCCC(=C/c1ccccc1)/C=N/N1CCN(/N=C/C(=C/c2ccccc2)CCCCC)CC1
inactive: [1] 32.1% | [2] 10.8% | [3] 22.4% | [4] 3.2% | [5] -0.85% | [6] 11.2%

[N-]=[N+]=Nc1ccccc1-c1ccc([N+](=O)[O-])cc1
inactive: [1] -12.9% | [2] -11.5% | [3] 11.1% | [4] -32.2% | [5] 1.2% | [6] 29.6%

O=C(/C=C/c1ccc(F)c(F)c1)OCCc1ccccc1
inactive: [1] 28.1% | [2] 29% | [3] 32.7% | [4] 28.9% | [5] 40.9% | [6] 27.2%

O=C(NC(Cc1ccccc1)C(=O)O)c1ccccc1 (configuration not stated)
inactive: [1] 4% | [2] 4.9% | [3] 24.1% | [4] -1.6% | [5] 6.7% | [6] 1.55%

CC1(C)Oc2ccc(NC(=O)CCC(N)C(=O)O)cc2O1 (configuration not stated)
inactive: [1] -28.2% | [2] -52.7% | [3] -1% | [4] 11.5% | [5] 16.5% | [6] -18.1%

OCCN(c1ccccc1)c1nc(N(CCO)c2ccccc2)nc(N(CCO)c2ccccc2)n1
inactive: [1] 2.7% | [2] 8.8% | [3] 32.5% | [4] 7.75% | [5] 29.9% | [6] 1.7%

Cc1cc(=O)oc2cc(OCCCOc3ccc4c(C)cc(=O)oc4c3)ccc12
inactive: [1] 19.1% | [2] 5.45% | [3] -2.1% | [4] -4.1% | [5] -5.2% | [6] 13.3%

COC(=O)C1(C)CCCC2(C)C1CCC1(O)C2CC2OC2(C(C)C)C1O (configuration not stated)
inactive: [1] -2.65% | [2] -21.4% | [3] -0.9% | [4] -31.4% | [5] -13.2% | [6] 3.45%

Cc1cccc(C)c1OC(=O)Nc1ccccc1
inactive: [1] 3.75% | [2] -18.6% | [3] 4.3% | [4] -46.5% | [5] 9.7% | [6] -8.95%

O=C1CSC(c2ccccc2C(F)(F)F)N1c1nncs1 (configuration not stated)
inactive: [1] 18.4% | [2] 1% | [3] 11.6% | [4] -46% | [5] -39.2% | [6] 9.8%

CC(=O)Nc1c(OC(C)=O)ccc2cc(Br)ccc12
inactive: [1] -0.15% | [2] 20.9% | [3] 12.4% | [4] -15.2% | [5] -0.25% | [6] 8.85%

CCOCN1COCN(C)C1=O
inactive: [1] 8.1% | [2] -6.55% | [3] -6.45% | [4] 13.3% | [5] 20.1% | [6] 3.95%

CCOC(=O)c1c2c(c(-c3ccccc3)n1C)C(=O)C(C)=C(C)C2=O
inactive: [1] -10.8% | [2] -2.4% | [3] -10.2% | [4] -28.9% | [5] 1.05% | [6] -6.65%

CCOC(=O)C(CC)N1C(=O)c2ccccc2S1(=O)=O (configuration not stated)
inactive: [1] -16.1% | [2] -10.5% | [3] -12.4% | [4] 48.2% | [5] 33.5% | [6] -12.6%

CC1CCc2cc(Br)ccc2N1N (configuration not stated)
inactive: [1] 33.1% | [2] 0.85% | [3] -5.35% | [4] 9.8% | [5] -4.8% | [6] 27.8%

CON[N+]([O-])=NC(C)C
inactive: [1] 27.6% | [2] 6.3% | [3] 21.6% | [4] 11.5% | [5] 17% | [6] 21.8%

N#COc1ccc(-c2ccccc2)cc1
inactive: [1] -38.5% | [2] -8.35% | [3] -12.2% | [4] -15.2% | [5] -9.25% | [6] 0.8%

O=C(NC(O)(C(F)(F)F)C(F)(F)F)c1ccccc1
inactive: [1] -5.35% | [2] 6.85% | [3] 10.7% | [4] 0.9% | [5] -7.05% | [6] -6.95%

O/N=C/c1ncccc1C1OCCO1
inactive: [1] 9.45% | [2] -0.55% | [3] -2.35% | [4] 9.8% | [5] -6.7% | [6] 14.7%

Ic1cc2c(cc1CNCc1ccccc1)OCO2
inactive: [1] 11.7% | [2] -19.6% | [3] 26.7% | [4] -56.4% | [5] 2.6% | [6] 7.2%

CCCCNCCCNCCCC
inactive: [1] 4.95% | [2] -3.4% | [3] 0.65% | [4] -0.7% | [5] 25.5% | [6] 2.6%

COC(=O)NC1(NC(=O)OC)NC(=O)c2cc(OC)c(OC)c(OC)c2N1
inactive: [1] 17.1% | [2] 8.45% | [3] 10.8% | [4] -10.8% | [5] -12.3% | [6] 3.85%

COC(=O)c1nc(N)[nH]c(=O)c1CCCCCc1c(C(=O)OC)nc(N)[nH]c1=O
inactive: [1] -4.8% | [2] -0.15% | [3] -9.2% | [4] 6.5% | [5] -0.3% | [6] -17.6%

Cc1cc2nc(CC(=O)c3cccnc3)c(=O)[nH]c2cc1C
inactive: [1] 0.9% | [2] 3.05% | [3] 12.4% | [4] 18.3% | [5] -8.05% | [6] 15.8%

O=c1[nH]cnc2c1CNC2
inactive: [1] 9.5% | [2] -2.5% | [3] -10.4% | [4] -65.8% | [5] -18.4% | [6] 1.6%

N#CNc1ccccc1
inactive: [1] 0.05% | [2] 6.15% | [3] -12.2% | [4] -8.8% | [5] 5.15% | [6] 3.45%

C[n+]1ccccc1/C=C/c1ccc([N+](=O)[O-])cc1
inactive: [1] 9% | [2] 5.8% | [3] 13.2% | [4] -10.3% | [5] -1.8% | [6] 6.3%

C=Cc1ccc(-c2ccccc2)cc1
inactive: [1] 7.1% | [2] -14.7% | [3] -25.5% | [4] -43.2% | [5] -5.8% | [6] -0.65%

CC(C)COS(=O)(=O)O
inactive: [1] 19.2% | [2] 6.65% | [3] 20% | [4] 24.9% | [5] 15.2% | [6] 27.1%

COC(=O)C(=O)C(C(=O)C(=O)Nc1cccc(OC)c1)c1nc2ccc(Cl)cc2[nH]c1=O (configuration not stated)
inactive: [1] 21.1% | [2] -1.2% | [3] -8.25% | [4] -10.2% | [5] -35.1% | [6] -25.6%

CN1CCN(c2nc3c(c(=O)n(C)c(=O)n3C)n2C)CC1
inactive: [1] -4.9% | [2] 5.35% | [3] -18.8% | [4] -6.1% | [5] -11% | [6] 6.2%

OC1CC2CCCCC2CC1c1ccccc1 (configuration not stated)
inactive: [1] 14.1% | [2] 3.1% | [3] -15.3% | [4] -0.05% | [5] 27.4% | [6] 33.5%

CCOC(=O)C(Cl)(NC(=O)OCc1ccccc1)C(F)(F)F (configuration not stated)
inactive: [1] -21.8% | [2] 0% | [3] 7.15% | [4] 22.5% | [5] 6.7% | [6] -56.1%

COc1cccc(C2C(C(=O)O)=C(CO)Oc3cc4c(cc32)OCO4)c1 (configuration not stated)
inactive: [1] 21.4% | [2] 15.8% | [3] 21.9% | [4] 13.6% | [5] 12.6% | [6] 15.2%

O=C(CN1CCCC1=O)CS(=O)(=O)c1ccccc1
inactive: [1] -14.5% | [2] -5.3% | [3] -20.3% | [4] -0.6% | [5] -9.6% | [6] 2.3%

COc1ccc(C2OC3=C(Nc4ccc(Cl)cc4N3)C2=O)c(OC)c1 (configuration not stated)
inactive: [1] -9.1% | [2] -30.9% | [3] -28.1% | [4] -29.9% | [5] -42.2% | [6] -28.8%

CCc1ccc(/C(C#N)=C/c2cccc3ccccc23)cc1
inactive: [1] 2.45% | [2] -11.1% | [3] -0.6% | [4] -1.9% | [5] 4.05% | [6] -5.25%

O=C1CCC2(C=Nc3ccccc32)C2Cc3ccccc3N12 (configuration not stated)
inactive: [1] -27.3% | [2] -11.8% | [3] -6.8% | [4] 3.75% | [5] 8.05% | [6] -29.7%

COC(=O)c1c(O)ccc(O)c1C(=O)OC
inactive: [1] -15.7% | [2] -18.4% | [3] -13.6% | [4] -16.6% | [5] -6.4% | [6] -21.6%

OC1CC2C3CCC(C3)C2C1O (configuration not stated)
inactive: [1] -11.8% | [2] -6.35% | [3] -10.4% | [4] -7.45% | [5] 9.55% | [6] -2.95%

CCc1ccc(N=Nc2ccc(Br)cc2)cc1
inactive: [1] 8.85% | [2] -18% | [3] -4.95% | [4] 6.85% | [5] 2.85% | [6] -10.3%
